Screens: PubChem, several laboratories
Rows were chosen to be rich in hits. Some 3.3% of all compounds tested hit in one or more screens of this group.
Statin myotox sup: suppressors of simvastatin-induced myotoxicity in C2C12 myotubes; ATP luminescence, 48 h; scaled: DMSO 0, geranylgeraniol control 100; rescue of ATP level, % at 7.49 µM; 330,000 compounds, 0.78% hits;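 active = mean ATP rescue above about 67%, or every replicate alone reaching that limit, limit read from the data, passing the limit was not always enough; inconclusive = no clear call, values can overlap the other calls; inactive = mean under the limit and some replicate under it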;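 note: myotubes were challenged with 10 µM simvastatin during compound exposure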
GAA850 FXN act: activators of GAA850 frataxin (FXN) promoter | activation, % at 6 µM | 360,000 compounds, 0.56% hits | HEK293 lucGAA850 FXN promoter luciferase reporter, 24 h; percent of 10 µM SAHA response;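 active = activation above the average of all compounds screened plus 3 SD, cutoff fixed separately per campaign, cut at about 7.5% in these data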;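 note: 0% = DMSO wells and 100% = 10 µM SAHA wells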
Wnt bcat act: activators of Wnt/beta-catenin signaling. AID 743398. activation, % at 9.35 µM. Wnt/beta-catenin reporter cell assay, activator, plate reader. 300,000 compounds, 1.2% hits; in the data active = activation above about 30%, passing the limit was not always enough; inconclusive = no clear call, values can overlap the other calls;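 note: 0% = neutral control wells and 100% = positive control wells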
esBAF inh: blocks esBAF chromatin remodeling in mouse ES cells. Bmi1-luciferase knock-in reporter, 24 h; 100% = twice the neutral-well signal. reporter increase, % at 12.5 µM. 350,000 compounds, 2% hits. AID 602393; in the data active = activation above about 40%; inconclusive = no clear call, values can overlap the other calls;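 note: 0% = median of the plate's neutral control wells and 100% = double that signal; a rise in the Bmi1 reporter signal indicates esBAF inhibition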
MITF act: MITF TRPM1 promoter activation in melanoma cells; SK-MEL-5 TRPM1-promoter luciferase, 24 h; % of positive control, neutral wells = 0; 300,000 compounds, 0.75% hits; activation, % at 12.5 µM;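 active = mean activation of at least 80% with every replicate also reaching 80%; inconclusive = mean reaches 80% but some replicate falls short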;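 note: 0% = neutral control wells and 100% = parthenolide positive control wells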
GAA30 counter: counter-screen for GAA850 frataxin promoter activators: GAA30 promoter activation | shares compounds with GAA850 FXN act | HEK293 lucGAA30 FXN promoter luciferase, 24 h; DMSO = 0%, 5 µM ipriflavone = 100% | activation, % at 6 µM | 1,900 compounds, 66% hits | AID 588350;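 active = mean activation above the mean of solvent-only control wells plus 3 SD, cut at about 22% in these data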;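 note: counterscreen of GAA850 promoter hits where activity marks nonselective or luminescence artifacts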
FXN GAA850 conf: GAA850 FXN promoter activation confirmation | shares compounds with GAA850 FXN act | HEK293 lucGAA850 FXN promoter luciferase reporter, 24 h; 100% = activation by SAHA | activation, % at 6 µM | 1,900 compounds, 86% hits | AID 588351;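 active = mean activation above a set limit taken from the primary screen, cut at about 8% in these data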;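 note: 0% = DMSO wells and 100% = 10 µM SAHA wells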
Numbers without * were called inactive.

How did Cc1ccc2nc(SCC(=O)NCc3ccco3)c(C#N)cc2c1 do in these assays?
GAA850 FXN act: 8.3*; Wnt bcat act: 59*; esBAF inh: 18; GAA30 counter: 80*; FXN GAA850 conf: 27*

Results for O=C(c1cc2ccccc2o1)c1cccs1 ?
Statin myotox sup: 23; GAA850 FXN act: 8.3*; Wnt bcat act: 58*; esBAF inh: inconclusive; GAA30 counter: 117*; FXN GAA850 conf: 40*

What do the screens show for `COc1ccc(NC(=O)Nc2cccc(F)c2)c(OC)c1`?
Statin myotox sup: -13; GAA850 FXN act: 1; Wnt bcat act: 15; esBAF inh: 7; MITF act: 35

Results for CC1CCN(C(=O)CN2C(=O)C(=O)c3ccccc32)CC1 ?
Statin myotox sup: 2; GAA850 FXN act: 13*; esBAF inh: -11; GAA30 counter: 22*; FXN GAA850 conf: 8.3*

How did CC(C)(C)c1ccc(OCc2ccc(C(=O)N3CCOCC3)o2)cc1 do in these assays?
Statin myotox sup: -5; GAA850 FXN act: 8.4*; Wnt bcat act: 28; esBAF inh: 34; MITF act: 55; GAA30 counter: 52*; FXN GAA850 conf: 24*

Results for CC(C)C[C@@]12C(=O)N(c3cccc(Cl)c3)C(=O)N1[C@H](c1ccc(Br)cc1)[C@@H]1C(=O)N(C(C)(C)C)C(=O)[C@@H]12 ?
Statin myotox sup: 98*; GAA850 FXN act: 15*; Wnt bcat act: -6; esBAF inh: -2; MITF act: 7; GAA30 counter: 33*; FXN GAA850 conf: 18*

Results for Cc1cc(C(=O)N/N=C/c2ccc(Cl)c([N+](=O)[O-])c2)c(C)n1-c1ccc(F)cc1 ?
GAA850 FXN act: 9.1*; Wnt bcat act: -1; MITF act: -57; GAA30 counter: -3; FXN GAA850 conf: 12*

How did O=C(c1ccc(-c2ccc(Cl)cc2Cl)o1)N1CCOCC1 do in these assays?
Statin myotox sup: 10; GAA850 FXN act: 9.1*; Wnt bcat act: 54*; esBAF inh: 56*; MITF act: 147*; GAA30 counter: 114*; FXN GAA850 conf: 46*

What do the screens show for `O=c1c2ccccc2[nH]c2ccc(O)cc12`?
Statin myotox sup: -17; GAA850 FXN act: 8.2*; Wnt bcat act: -3; esBAF inh: 12; MITF act: 9; GAA30 counter: 39*; FXN GAA850 conf: 18*

What do the screens show for `COC(=O)CCC(=O)Nc1nnc(C(F)(F)F)s1`?
Statin myotox sup: 7; GAA850 FXN act: 1; Wnt bcat act: -2; esBAF inh: -1; MITF act: 14

How did C[C@H]1CN([C@@H](C)CO)C(=O)c2cc(NC(=O)Nc3ccc(F)cc3)ccc2O[C@H]1CN(C)Cc1ccncc1 do in these assays?
Statin myotox sup: -19; esBAF inh: 0

What do the screens show for `Cn1cccc1/C=C1\CCC/C(=C\c2cccn2C)C1=O`?
Statin myotox sup: -6; GAA850 FXN act: 12*; Wnt bcat act: 71*; esBAF inh: 81*; GAA30 counter: 99*; FXN GAA850 conf: 39*

Results for CC1CCC(NC(=O)CCn2ccc3cc(S(=O)(=O)N4CCCC4)ccc32)CC1 (stereo not given) ?
Statin myotox sup: -13; GAA850 FXN act: 8.4*; Wnt bcat act: -3; esBAF inh: 1; MITF act: 3; GAA30 counter: 9; FXN GAA850 conf: 8.9*

How did CC[C@@]1(C(=O)OC)N[C@H](CN(C)C(C)=O)[C@@H]2C(=O)N(Cc3ccccc3)C(=O)[C@@H]21 do in these assays?
Statin myotox sup: 8; GAA850 FXN act: 1; Wnt bcat act: -1; esBAF inh: 2; MITF act: -4

Results for Cc1ccc(CCN2C(=O)CCC2(C)C(=O)NC2CCCC2)cc1 (stereo not given) ?
Statin myotox sup: 2; GAA850 FXN act: 15*; Wnt bcat act: 0; esBAF inh: -4; GAA30 counter: 19; FXN GAA850 conf: 5

What do the screens show for `CC(C)(C)c1ccc2c(c1)C(=O)c1ccccc1C2=O`?
Statin myotox sup: -5; GAA850 FXN act: 7.9*; Wnt bcat act: inconclusive; esBAF inh: -6; MITF act: -6; GAA30 counter: 111*; FXN GAA850 conf: 38*

What do the screens show for `Cc1ccc(OCCn2cnc3c(N)ncnc32)cc1`?
GAA850 FXN act: 8.0*; MITF act: 5; GAA30 counter: -8; FXN GAA850 conf: 9.8*

Results for O=C(NC1=NCCS1)c1ccc(N2CCCC2=O)cc1 ?
GAA850 FXN act: 3; Wnt bcat act: 4; MITF act: 10

Results for O=C(CNC1CCCCC1)N1CCc2ccccc2C1 ?
GAA850 FXN act: 0; Wnt bcat act: -3

Results for CSCCC(NC(C)=O)C(=O)Oc1ccc2c3c(c(=O)oc2c1)CCCC3 (stereo not given) ?
Statin myotox sup: 7; GAA850 FXN act: 2; Wnt bcat act: 3; esBAF inh: -1

How did Cc1cc(C)c(NC(=O)CN)c(C)c1 do in these assays?
GAA850 FXN act: 0; Wnt bcat act: -2; MITF act: -4

Results for CC(C)NC(=O)N(C)C[C@H]1Oc2ccc(NC(=O)Nc3ccc(C(F)(F)F)cc3)cc2C(=O)N([C@H](C)CO)C[C@H]1C ?
Statin myotox sup: -8; esBAF inh: -4

What do the screens show for `COc1ccc(-c2cnnc(N/N=C/c3ccc(O)cc3)n2)cc1`?
GAA850 FXN act: 7.6*; Wnt bcat act: 0; MITF act: 9; GAA30 counter: 68*; FXN GAA850 conf: 36*

Results for COc1ccc(C)c2sc(=NC(=O)c3ccc(C(C)=O)cc3)n(C)c12 ?
GAA850 FXN act: 6; Wnt bcat act: 22; MITF act: inconclusive

How did Nc1nc(-c2ccccc2)cs1 do in these assays?
Statin myotox sup: 0; GAA850 FXN act: 1; esBAF inh: inconclusive; MITF act: 38

How did C=CCn1c2ccccc2c(=O)c2cc(C#CC3(O)CCCCC3)ccc21 do in these assays?
Statin myotox sup: -46; GAA850 FXN act: 11*; Wnt bcat act: 8; esBAF inh: 3; MITF act: 69; GAA30 counter: 104*; FXN GAA850 conf: 55*

Results for CC[C@@]1(C(=O)OC)N[C@H](CN(C)C(=O)COc2ccccc2)[C@@H]2C(=O)N(Cc3ccccc3)C(=O)[C@@H]21 ?
Statin myotox sup: 1; GAA850 FXN act: 9.5*; Wnt bcat act: -2; esBAF inh: -4; MITF act: 1; GAA30 counter: 18; FXN GAA850 conf: 7

Results for Cc1ccccc1OCc1nc(-c2ccc(NC(=O)c3cccs3)cc2)no1 ?
GAA850 FXN act: 4; Wnt bcat act: 29; MITF act: 57
